Source: PubChem BioAssay
Sampled rows, rich in hits. Any-hit rate of the full collection: about 0.93%.
Coupling enz – qHTS Assay for Inhibitors of Fructose-1,6-bisphosphate Aldolase from Giardia Lamblia: Coupling assay counterscreen | coupling enzyme system counterscreen, AmpLite Red fluorescence | activity change, negative = inhibition, % at 58.2 µM, hits read low | hit rate 0.67% among 290,000; in the data active = activity change below about -30%
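Compounds tested against the coupling enzymes alone at 57.5 uM final; readout was AmpLite Red fluorescence (525/598 nm) after 20 min at RT.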
TR SRC2 fluor cs – Total Fluorescence Counterscreen for Inhibitors of the Interaction of Thyroid Hormone Receptor and Steroid Receptor Coregulator 2. hit rate 0.29% among 280,000. TRb/SRC2 Texas Red total fluorescence interference. Potency, µM (doses to about 106 µM); active = well fitted curve in either direction with a large enough effect; inconclusive = small, poorly fitted or top-dose-only effect
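Flags fluorescent or light-absorbing compounds by total fluorescence, S + 2P, at 555 nm excitation and 632 nm emission. Mixture: 20 nM Texas Red SRC2 peptide, 0.6 uM human TRb LBD, 1 uM T3, 5% DMSO; compound exposure 5 h at ambient temperature.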
TRb SRC2 PPI – qHTS for Inhibitors of the Interaction of Thyroid Hormone Receptor and Steroid Receptor Coregulator 2 | TRbeta-SRC2 peptide binding, fluorescence polarization; receptor liganded with 1 µM T3 | Potency, µM (series often up to 106 µM), usual class: inhibitors | hit rate 0.065% among 280,000; active = well fitted inhibition curve with a large enough effect; inconclusive = small, poorly fitted or top-dose-only effect, or effect the other way; also: nearly all actives have a fitted effect of over 50% in size
Target sequence (P10828 whole entry, looked up): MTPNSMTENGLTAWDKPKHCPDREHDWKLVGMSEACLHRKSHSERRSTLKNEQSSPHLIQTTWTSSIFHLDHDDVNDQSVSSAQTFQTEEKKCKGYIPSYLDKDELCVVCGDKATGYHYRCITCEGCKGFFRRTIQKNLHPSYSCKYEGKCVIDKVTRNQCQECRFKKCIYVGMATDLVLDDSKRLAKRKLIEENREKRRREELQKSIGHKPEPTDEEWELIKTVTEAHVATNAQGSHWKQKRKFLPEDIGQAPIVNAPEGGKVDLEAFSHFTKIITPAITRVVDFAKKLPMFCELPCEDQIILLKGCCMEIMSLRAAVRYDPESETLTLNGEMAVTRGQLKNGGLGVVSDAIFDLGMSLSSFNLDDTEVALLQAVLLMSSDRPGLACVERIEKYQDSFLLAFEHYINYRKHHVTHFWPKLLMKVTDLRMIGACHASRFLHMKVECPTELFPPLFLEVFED
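A fluorescence polarization screen tested compounds at multiple concentrations against complex formation between 0.6 uM TRb ligand-binding domain and 20 nM Texas Red SRC2 peptide, with 1 uM T3 present; readout after 5 hr.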
GoLoco inh red – qHTS Assay for Inhibitors of RGS12 GoLoco Motif Activity (Red Fluorophore). AID 880, 2007. Potency, µM (titrated, usually from 61.6 µM), hits mostly inhibitors. Guanine nucleotide-binding protein G(i) subunit alpha-1 (Homo sapiens), P63096. hit rate 0.44% among 230,000. Gai1:RGS12 GoLoco peptide FP, rhodamine, 10 min; active = well fitted inhibition curve with a large enough effect, not every such curve was filed as active; inactive = no such curve, though single readings can be large or run the other way; also: nearly all actives have a fitted effect of over 30% in size
Each line names hits and unclear results; the compound was inactive in the other large screens; ! = a repeat was not active; [ ] = dose if it differs, or a comment.

O=C1CC(Nc2ccc(N3CCOCC3)cc2)C(=O)N1c1cccc(C(F)(F)F)c1 (configuration not stated)	Coupling enz -36
Cc1ccccc1NC1=C/C(=N\S(=O)(=O)c2ccc(C(=O)O)cc2)c2ccccc2C1=O	Coupling enz -44 (no result: TR SRC2 fluor cs, TRb SRC2 PPI, GoLoco inh red)
COc1ccc(N2CCC(CNC(=O)Nc3ccc(OC)cc3OC)C2)cc1 (configuration not stated)	Coupling enz -31
C=CCN1CCN(C(c2ccc(Cl)cc2)c2nnnn2CCc2ccc(OC)c(OC)c2)CC1 (configuration not stated)	none
COc1ccc(S(=O)(=O)/N=C2\C=C(Nc3ccc(O)cc3)C(=O)c3ccccc32)cc1	Coupling enz -32 (no result: TR SRC2 fluor cs, TRb SRC2 PPI, GoLoco inh red)
O=C1CSC(=S)N1/N=C/c1cc(Br)ccc1O	none (no result: TR SRC2 fluor cs, TRb SRC2 PPI, GoLoco inh red)
Cc1cc(O)c(C=O)c2c1C(=O)Oc1c(COC(=O)/C=C/C(=O)O)c(O)c(C(=O)O)c(C)c1O2	TR SRC2 fluor cs 7.1µM[quencher], TRb SRC2 PPI inconclusive
CCCCCCCCCCO	none (no result: Coupling enz, GoLoco inh red)
NC(=NCCc1c[nH]c2ccccc12)NS(=O)(=O)c1ccc2ccccc2c1	Coupling enz -36
COc1ccccc1NC(=O)c1c(N=Cc2c(O)ccc3ccccc23)cnn1C	Coupling enz -40
CC(=O)c1ccc2c(c1)C1C=CCC1C(c1ccncc1)N2 (configuration not stated)	Coupling enz -32
O=[N+]([O-])c1ccc(Oc2cccc3cccnc23)c(Cl)c1	Coupling enz -37 (no result: TR SRC2 fluor cs, TRb SRC2 PPI, GoLoco inh red)
CO[C@@H]1COC(=O)[C@@H](CCSC)NC(=O)C/C=C\[C@@H](C)COC(=O)[C@H](C)NC(=O)C/C=C\[C@H]1C	none (no result: GoLoco inh red)
O=[N+]([O-])c1cc(CN2CCCC2)c2cccnc2c1O	Coupling enz -35
CCn1c(SCC(=O)Nc2sc3c(c2C#N)CCCC3)nnc1-c1ccco1	Coupling enz -40
CCOC(=O)N1CCN(Cc2nc3cc(NC(=O)c4ccccc4OC)ccc3n2C(C)C)CC1	none (no result: Coupling enz, GoLoco inh red)
CN1C(=O)/C(=C/c2ccc(-c3ccccc3[N+](=O)[O-])o2)SC1=Nc1ccc(Cl)c(C(=O)O)c1	GoLoco inh red 14µM
C/C(Cn1nnc([N+](=O)[O-])n1)=N\NC(=O)c1ccccc1	Coupling enz -40
CCN(CCN(C)C)C(=O)c1ccc2c(c1NCCO)C(=O)c1ccccc1C2=O	Coupling enz -37
COc1cc(C(=O)O)c([N+](=O)[O-])c(OC)c1OC	none
Cn1c(=O)c(Nc2ccc(Cl)cc2)c2c3c(cccc31)C(=O)c1ccccc1-2	GoLoco inh red 14µM
O=[N+]([O-])C1=CC=C2C(=NC3(CCCCC3)N2O)C1=NCCO	Coupling enz -53
COc1ccc(N2CCN(C(=O)c3cccnc3)CC2)c([N+](=O)[O-])c1	GoLoco inh red 20µM
O=C(c1cccs1)[C@@H]1[C@@H]2C(=O)N(Cc3ccc4c(c3)OCO4)C(=O)[C@@H]2C2c3ccccc3C=CN21 (some centres not stated)	Coupling enz -38
O=C1[C@H]2[C@H]3[C@H](O)[C@H](O)C/C(=N/OC[C@@H](O)COCc4ccco4)[C@H]3CC[C@@H]2C(=O)N1c1cccc(Oc2ccccc2)c1	none (no result: GoLoco inh red)
Cc1ccc2oc(=O)c3cnn(CC(=O)N4CCN(c5ccc(F)cc5)CC4)c3c2c1	none (no result: Coupling enz, GoLoco inh red)
CCn1c(=S)ccc2ccc(OC)cc21	none
COc1ccc(NC(=O)c2cnc(N3CCCCC3)c3ccccc23)cc1Cl	none (no result: Coupling enz, GoLoco inh red)
C1CCC2(CCCCO2)OC1	none (no result: Coupling enz, GoLoco inh red)
CCc1ccc(C(=O)c2cnc3ccc(F)cc3c2S(=O)(=O)c2ccccc2)cc1	TR SRC2 fluor cs 25µM[quencher] (no result: Coupling enz, GoLoco inh red)
COc1ccc(N2CCN(S(=O)(=O)CCNC(=O)COc3ccccc3F)CC2)cc1	none (no result: Coupling enz, GoLoco inh red)
COc1ccc(-n2c(SCC(=O)Nc3nnc(C)s3)nc3c([nH]c4ccccc43)c2=O)cc1	none (no result: Coupling enz, GoLoco inh red)
CCn1cc2nc(SCC(=O)Nc3ccc(OC)c(Cl)c3)n(Cc3ccc(OC)cc3)c(=O)c2n1	TR SRC2 fluor cs 3.5µM[quencher], TRb SRC2 PPI inconclusive (no result: Coupling enz, GoLoco inh red)
Cc1nc(COC(=O)c2cc(O)c3ccccc3c2O)cs1	GoLoco inh red 25µM
CCN(CC)CCCN1C=C2C(=O)C(C)(OC(=O)c3cccs3)C(=O)C=C2C=C1CCCC(=O)OC (configuration not stated)	none
O=c1c2cc(N3CCOCC3)ccc2[nH]c(=S)n1CCCN1CCCCC1	Coupling enz -38
Cc1c([N+](=O)[O-])cc(C(=O)Nc2ccc(Cc3ccncc3)cc2)cc1[N+](=O)[O-]	none
CCC(=Nc1ccc(N)cc1)C1=C(O)C(C(=O)OC)C(C)(C)CC1=O (configuration not stated)	Coupling enz -48, TR SRC2 fluor cs 45µM[fluorescent], TRb SRC2 PPI 28µM (no result: GoLoco inh red)
CC(C)NC(=O)CSc1nccc(-c2cccs2)n1	none
Nc1ccc(O)c2c1C(=O)c1ccccc1C2=O	none
CCc1ccc(-c2cc(C(=O)N/N=C/c3c[nH]c4ccccc34)[nH]n2)cc1	none
CN1\C(=C/C=C/C=C/C=[N+](C)C)C(C)(C)c2ccccc21	TR SRC2 fluor cs 50µM[fluorescent], TRb SRC2 PPI inconclusive
Cc1c(NS(=O)(=O)c2cccs2)cccc1-c1nc2cccnc2s1	none
O=C(c1ccc2c(c1)OCO2)[C@@H]1[C@@H]2C(=O)N(C3CCCCC3)C(=O)[C@@H]2C2c3ccccc3C=CN21 (some centres not stated)	Coupling enz -36
CCc1ccc(/C=C2\CN(CC)Cc3c2nc2ccccc2c3C(=O)O)cc1	Coupling enz -34
O=C1C=C(Nc2ccccc2O)c2ccccc2C1=O	Coupling enz -60, TRb SRC2 PPI inconclusive
Cc1cc(O)c(C=O)c(O)c1C(=O)O	none
CCOc1cc(NC2CS(=O)(=O)CC2O)c(OCC)cc1NC(=O)c1ccccc1 (configuration not stated)	Coupling enz -41
O=C(c1cnc2c(c1)COc1ccc(Cl)cc1-2)c1ccccc1O	TR SRC2 fluor cs 7.9µM![quencher]
COC(=O)[C@@H](NC(=O)N1CCc2nc(-c3ccc(OC)cc3C)c3c(c2C1)CO[C@@H](c1ccccc1)C3)C(C)C	none
COc1cc(CN(CC2CCCO2)C(=O)c2ccc(F)cc2)cc(OC)c1OC (configuration not stated)	none (no result: Coupling enz, GoLoco inh red)
CCCCC[n+]1cccc2c3ccccc3ccc21	GoLoco inh red 16µM
COc1ccc2[nH]c(=O)c(CNc3cccc(C)c3)cc2c1	Coupling enz -39 (no result: GoLoco inh red)
COc1cccc(OC)c1OCCN(C)C	Coupling enz -34
CCOC(=O)c1c(C)c(-c2ccccc2)n(CC(=O)Nc2cccc(C)c2C)c1C	none (no result: Coupling enz, GoLoco inh red)
CCCN(CCC)CCCNC(=O)c1nn(C)c2c1CS(=O)(=O)c1ccccc1-2	TR SRC2 fluor cs 50µM[quencher] (no result: Coupling enz, GoLoco inh red)
Oc1ccc2c(c1)OCC1(O)Cc3cc(O)c(O)cc3C21 (configuration not stated)	TR SRC2 fluor cs inconclusive, TRb SRC2 PPI inconclusive
O=C(NCCn1cc(SCc2ccc(F)cc2)c2ccccc21)c1c(F)cccc1F	Coupling enz -39
O=C(CC(=O)N/N=C/c1ccc(Cl)cc1Cl)NCc1ccccc1	none
CCc1ccc(C2c3c(-c4cc(C)ccc4O)n[nH]c3C(=O)N2Cc2cccnc2)cc1 (configuration not stated)	none (no result: Coupling enz, GoLoco inh red)
N#C/C(=C/c1ccc(N2CCOCC2)o1)c1ccc(Cl)cc1	Coupling enz -47
